SMARCA2 act: increases SMARCA2 function in MMTV reporter cells; MG213 cells, MMTV-luciferase reporter, dexamethasone, overnight; activation, % at 9.1 µM; hit rate 1% among 370,000; in the data active means activation above about 7.8%
proKLK7 act: proKLK7 (human) activation, primary screen. P49862. activation, % at 7 µM. purified proKLK7, EDANS-DABCYL substrate fluorescence; 100% is mature enzyme control, 0% vehicle. hit rate 0.9% among 370,000;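 active means activation above the mean of all tested compounds plus 3 SD, computed per campaign excluding outliers beyond control limits, cut at about 13% in these data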
Target sequence (P49862 whole entry, looked up): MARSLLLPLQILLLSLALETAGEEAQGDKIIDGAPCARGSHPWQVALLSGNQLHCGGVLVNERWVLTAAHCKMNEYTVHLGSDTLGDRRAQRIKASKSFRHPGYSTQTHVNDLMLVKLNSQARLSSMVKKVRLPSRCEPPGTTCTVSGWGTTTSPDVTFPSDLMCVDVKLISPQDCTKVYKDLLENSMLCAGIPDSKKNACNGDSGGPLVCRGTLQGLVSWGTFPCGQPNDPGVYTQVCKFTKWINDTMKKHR
bovine MsrA act: bovine methionine sulfoxide reductase A activation. activation, % at 10.6 µM. hit rate 0.3% among 360,000. purified bovine MsrA, absorbance read-out. AID 602163; in the data active means activation above about 7.5%
MsrA inhibitor: inhibits bovine methionine sulfoxide reductase A; hit rate 0.75% among 360,000; AID 651718; purified bovine MsrA, absorbance read-out; inhibition, % at 15.5 µM; in the data active means inhibition above about 4.5%
MsrA activ conf: confirmation of bovine methionine sulfoxide reductase A activators | shares compounds with bovine MsrA act | purified bovine MsrA, absorbance read-out | activation, % at 10.6 µM | hit rate 12% among 1,000 | AID 602270; in the data active means activation above about 4%;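 further: enzyme coupled to thioredoxin and thioredoxin reductase with NADPH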
Of the large screens only hits and unclear results are named; the others gave an inactive call (follow-up assays come after a bar, where shown). Compounds with a hit are over-represented: about 2.8% of the library has one in this group of screens.

COc1ccc(N2CC(C(=O)OCC(=O)Nc3cc(C)on3)CC2=O)cc1 (configuration not stated)	bovine MsrA act 8.0 | MsrA activ conf inactive
COc1ccc(OCC(CO)N2CCN(c3ccccc3)CC2)cc1 (configuration not stated)	none
CCN(CC)C(=O)c1ncn2c1C(=O)NC[C@H]2C	none (no result: bovine MsrA act)
Cn1ccsc1=NC(=O)c1ccc([N+](=O)[O-])o1	bovine MsrA act 8.8 | MsrA activ conf inactive
COc1ccccc1CNC(=O)CCNC(=O)Cn1cnc2ccccc2c1=O	bovine MsrA act 8.8 | MsrA activ conf inactive
CN1CCCC1CCNc1ccc2oc3ccccc3c(=O)c2c1 (configuration not stated)	none (no result: bovine MsrA act)
COc1ccc(C(=O)N/N=C/C(Br)=C/c2ccccc2)cc1	none
CCC(C)Sc1nc2ccccc2c(=O)[nH]1 (configuration not stated)	bovine MsrA act 15 | MsrA activ conf inactive
CCCCOC(=O)CCn1c(=S)oc2ccccc21	bovine MsrA act 21 | MsrA activ conf inactive
CCC(CO)NCc1cc(OC)c(OCC(=O)NCCc2ccccc2)cc1Br (configuration not stated)	SMARCA2 act 8.3, bovine MsrA act 9.0 | MsrA activ conf inactive
CC1(C(=O)Nc2ccc(Cl)c(Cl)c2)CCN1Cc1cc2ccccc2o1 (configuration not stated)	none
CC(C)N1CCCCC(NC(=O)COCc2ccccc2)C1=O (configuration not stated)	none (no result: bovine MsrA act, MsrA inhibitor)
CCOc1ccc(NC(=O)CSc2nnnn2C2CC2)cc1S(=O)(=O)N1CCCC1	none
COc1cccc(CC(=O)OCC(=O)c2cc(OC)c(OC)c(OC)c2)c1	bovine MsrA act 8.7 | MsrA activ conf inactive
CCCn1c(=O)c2ccccc2n2c(SCCNCCO)nnc12	none
CC(=O)NCCNc1nc(NCC2CC2)nc2cc(-c3ccccc3)sc12	none
O=[N+]([O-])c1cccc2c(N3CCCC3)ccnc12	bovine MsrA act 20 | MsrA activ conf 12
Cc1c(NC(=O)c2ccc(C(C)(C)C)cc2)cccc1[N+](=O)[O-]	bovine MsrA act 10.9 | MsrA activ conf inactive
Cc1cc(Br)cn2c(Cc3ccccc3)c(-c3ccc(C#N)cc3)nc12	none
CC1(C)Cc2c(ccc3ccccc23)C(=O)N1	none
Cc1ccc(NC(=S)NC(=O)C2CCCC2)cc1C	none
O=c1cc(O)c2ccc(O)cc2o1	none
CN1CCN(C(c2ccccn2)c2cc(Cl)c3cccnc3c2O)CC1 (configuration not stated)	bovine MsrA act 18.0 | MsrA activ conf inactive
N#Cc1ccccc1NC(=O)CN1C(=O)NC(Cc2c[nH]c3ccccc23)C1=O (configuration not stated)	bovine MsrA act 8.0 | MsrA activ conf 5.4
O=C(CNC(=O)c1ccccc1F)NCCc1ccc(Cl)cc1	none
Cc1ccc(N2CCC3CC2c2cc(-c4ccc(C(F)(F)F)cc4)ccc23)cc1 (configuration not stated)	none
Cc1cc(=S)[nH]c(=S)[nH]1	bovine MsrA act 10 | MsrA activ conf 8.2
CC(Sc1nnc(-c2ccco2)n1C)C(=O)NC1CCCC1 (configuration not stated)	bovine MsrA act 16.7 | MsrA activ conf inactive
COCC(=O)Nc1cccc2ccccc12	bovine MsrA act 11 | MsrA activ conf inactive
CCOC(=O)c1sc(=S)n(-c2cc(F)ccc2F)c1N	none
COc1ccc(-c2csc(/C(C#N)=C/Nc3cc4oc5ccccc5c4cc3OC)n2)cc1	bovine MsrA act 13.4 | MsrA activ conf inactive
CC1CCCC(=NNc2ccc3ccccc3n2)C1 (configuration not stated)	none
c1ccc(Sc2nc(N3CCCCC3)nc(N3CCCCC3)n2)nc1	bovine MsrA act 9.3 | MsrA activ conf inactive
Cc1ccc(C(=O)NCC(=O)N2CCN(c3ncccn3)CC2)s1	bovine MsrA act 9.2 | MsrA activ conf inactive
COc1ccc(C(=O)N2CC3(C)C4CCC3(C)C2(C#N)C4)cc1OC (configuration not stated)	none
C=CCc1ccccc1OCC(O)CN1CCN(c2ccc(C)cc2)CC1 (configuration not stated)	bovine MsrA act 9.3 | MsrA activ conf inactive
Cc1cccc(NC(=O)C2(C)CC3c4ccccc4C2c2ccccc23)c1 (configuration not stated)	bovine MsrA act 8.9 | MsrA activ conf inactive
Fc1ccc(-c2nnc(SCc3ncc(-c4ccccc4)o3)n2CC2CCCO2)cc1 (configuration not stated)	bovine MsrA act 11 | MsrA activ conf inactive
COc1ccc(-c2cc(=O)c3ccccc3n2C)cc1	none
COC(=O)[C@H](CCSC)NC(=O)Cn1cc(C)c(=O)[nH]c1=O	none
O=C1NCCc2onc(-c3ccc(Br)cc3)c21	none
NC1=C(Cl)C(=O)c2ccc(S(N)(=O)=O)cc2C1=O	bovine MsrA act 24 | MsrA activ conf 14
COc1ccc(Cl)cc1NC(=O)CN(C)CC(=O)Nc1ccc(Br)cc1	bovine MsrA act 8.9 | MsrA activ conf inactive
CS/C(=C\[N+](=O)[O-])Nc1ccc(OC(F)(F)F)cc1	none
O=Nc1ccc(NOC(=O)c2ccccc2Br)cc1	bovine MsrA act 10.3 | MsrA activ conf inactive
O=C(CN1C(=O)CCSc2ccccc21)Nc1ccc(Cl)c(Cl)c1	none (no result: bovine MsrA act, MsrA inhibitor)
N#C/C(=C\c1cccc([N+](=O)[O-])c1)C(=O)NCc1cccnc1	none
O=c1ccsn1Cc1ccccc1	bovine MsrA act 18 | MsrA activ conf 5.6
CC(C)n1c(=S)[nH]c2scc(-c3cccs3)c2c1=O	bovine MsrA act 8.0 | MsrA activ conf inactive
CCCS(=O)(=O)NC(=O)C1(C)CCCN(C(=O)c2cc(F)ccc2C)C1 (configuration not stated)	none
COc1ccc(-c2cc(=O)c3cc(O)ccc3o2)cc1	none
O=C(NC(=S)NCc1ccccc1)c1ccccc1F	none
COc1ccc(/C=C2\CCc3ccccc3C2=O)cc1O	none
CCc1nc2c(OCc3ccc(Cl)cc3)cccn2c1N(C=O)Cc1ccc(OC)cc1	none
COc1cc(C(=O)Oc2cc(C)cc(C)c2)cc(OC)c1OC	bovine MsrA act 8.8 | MsrA activ conf inactive
CCOC(=O)C1(Cc2ccccc2)CCN(Cc2csc(C(C)=O)c2)CC1	bovine MsrA act 9.8 | MsrA activ conf inactive
COC1=CC(=O)c2c(ccc3ncnc(N)c23)C1=O	bovine MsrA act 35.4 | MsrA activ conf 30.3
N#Cc1c(CSCC(=O)O)cc(=O)n2c1[nH]c1ccccc12	none
CC(C)CNc1nc(=S)nc(N(C)C)[nH]1	bovine MsrA act 8.3 | MsrA activ conf 4.2
O=C1C(=O)c2cccnc2-c2ncccc21	bovine MsrA act 95 | MsrA activ conf 76
CCN1CCN(C(C(=O)NC2CCCCC2)c2cc3ccccc3o2)CC1 (configuration not stated)	none
COc1c2ccoc2c(OC[C@@H](OC(C)=O)C(C)(C)O)c2oc(=O)ccc12	none
